Screens: PubChem, several laboratories
Most compounds without a hit are left out; they make up all but 3.9% or so of the library.
VHR inh abs: inhibitors of human VHR1 phosphatase (DUSP3); P51452; recombinant VHR phosphatase, pNPP absorbance; inhibition, % at 13.3 µM; actives 0.52% (n = 290,000); in the data active = inhibition above about 50%
BoNT A protease: inhibitors of Botulinum neurotoxin A light chain protease. actives 0.17% (n = 360,000). inhibition, % at 10 µM. AID 588499. multiplex microsphere protease substrate cleavage, flow cytometry
SARS 3CLpro inh: SARS-CoV 3CLpro protease inhibition | AID 1706 | inhibition, % at 6 µM | recombinant SARS-CoV 3CLpro, quenched FRET peptide cleavage | actives 0.14% (n = 290,000) | P0C6X7; in the data active = inhibition above about 12%
Anthrax LF prot: blocks Bacillus anthracis lethal factor protease. actives 0.12% (n = 360,000). multiplex microsphere protease cleavage assay, LF. inhibition, % at 10 µM. P15917
Target sequence (P15917 whole entry, looked up): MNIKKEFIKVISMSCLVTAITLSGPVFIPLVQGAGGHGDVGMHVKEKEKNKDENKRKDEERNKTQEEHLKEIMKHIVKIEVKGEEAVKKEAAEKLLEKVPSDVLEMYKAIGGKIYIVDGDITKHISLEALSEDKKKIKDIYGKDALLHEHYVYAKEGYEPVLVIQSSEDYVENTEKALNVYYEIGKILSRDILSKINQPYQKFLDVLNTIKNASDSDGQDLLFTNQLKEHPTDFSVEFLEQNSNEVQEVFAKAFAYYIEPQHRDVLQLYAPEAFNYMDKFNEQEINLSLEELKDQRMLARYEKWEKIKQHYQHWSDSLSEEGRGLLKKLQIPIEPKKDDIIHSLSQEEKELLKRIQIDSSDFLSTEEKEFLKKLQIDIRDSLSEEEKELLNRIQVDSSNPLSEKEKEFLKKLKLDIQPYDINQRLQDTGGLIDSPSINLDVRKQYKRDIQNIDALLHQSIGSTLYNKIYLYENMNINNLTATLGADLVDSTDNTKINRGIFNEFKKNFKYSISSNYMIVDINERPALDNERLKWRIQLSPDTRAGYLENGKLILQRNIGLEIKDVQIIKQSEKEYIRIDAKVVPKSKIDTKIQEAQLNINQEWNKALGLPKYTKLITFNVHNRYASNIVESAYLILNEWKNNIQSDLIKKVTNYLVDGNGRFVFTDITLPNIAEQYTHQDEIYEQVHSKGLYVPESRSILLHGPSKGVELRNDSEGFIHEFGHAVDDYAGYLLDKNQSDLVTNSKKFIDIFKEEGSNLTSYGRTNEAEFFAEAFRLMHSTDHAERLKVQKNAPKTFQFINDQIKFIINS
BoNT F protease: BoNT F light chain protease inhibition; actives 0.22% (n = 360,000); Multiplex microsphere protease cleavage assay, flow cytometry; inhibition, % at 10 µM; in the data active = inhibition above about 35%, passing the limit was not always enough; inconclusive = no clear call, values can overlap the other calls
Autofluor counter: flagged as autofluorescent in microsphere protease counterscreen | fluorescence intensity (concentration not given with the values) | compound autofluorescence counterscreen, microsphere flow cytometry; active compounds read high | actives 3.1% (n = 360,000); in the data active = fluorescence intensity above about 16000; inconclusive = no clear call, values can overlap the other calls
Large screens that a line does not name were inactive. Cut-off read from the data, not from the text of the source, unless noted: active = inhibition above about 30%; inconclusive = no clear call, values can overlap the other calls; inactive = below that.

CS(=O)(=O)c1ccc(NC(=O)CCCc2nc3ccccc3c(=O)[nH]2)cc1	Anthrax LF prot inconclusive, Autofluor counter inconclusive (no result: VHR inh abs, SARS 3CLpro inh)
COCCn1c(=S)[nH]c2cc(C(=O)N3CCC(C(N)=O)(N4CCCCC4)CC3)ccc2c1=O	Autofluor counter 22116
Cc1ccc(S(=O)(=O)NC(=NC2CCCCC2)c2ccc(Cl)cc2)cc1	none
Cc1cn2c(-c3cccnc3)nnc2s1	Autofluor counter 19239
CCc1ccc2[nH]c(=O)c(C(c3nnnn3Cc3ccccc3)N3CCOCC3)cc2c1 (configuration not stated)	BoNT A protease inconclusive, Autofluor counter 21543
O=C(NCCCn1ccnc1)/C(=C\c1ccco1)NC(=O)c1ccco1	none
O=C(NCC(c1ccco1)N1CCCC1)c1cccc(NS(=O)(=O)c2ccccc2)c1 (configuration not stated)	Autofluor counter 16491 (no result: VHR inh abs, SARS 3CLpro inh)
CCCCOC(=O)CCn1[nH]c(=O)c2ccccc2c1=O	Autofluor counter 22758
COCCn1c(=S)[nH]c2cc(C(=O)NCCCN3CCOCC3)ccc2c1=O	Autofluor counter 22856
COc1ccc(CCC(=O)Nc2ncc(C)s2)cc1	none
Cc1noc(C)c1CSc1ccccc1C(=O)N1CCN(c2ccccc2)CC1	none
O=S(CC(O)COCc1ccc(Cl)cc1)c1ccccn1 (configuration not stated)	Autofluor counter 21318
COc1cc(C2NC(=O)NC(C)=C2C(=O)OC(C)(C)C)ccc1OCC(N)=O (configuration not stated)	BoNT A protease inconclusive, Autofluor counter 21970
Clc1cccc(Cl)c1Cn1cc(Br)cn1	Autofluor counter 16279
c1csc(-c2nnc(Cc3cccc4ccccc34)o2)c1	BoNT A protease inconclusive, Autofluor counter 23714
Cc1cccc(-c2noc(CCCC(=O)N3CCOCC3)n2)c1	Autofluor counter 21401
CCOc1nc(-c2ccccc2)ccc1-c1noc(-c2ccncc2)n1	none
CCCCC(=O)Nc1ccc(C(=O)Nc2cccnc2)cc1	Autofluor counter 16977
CCN1/C(=C/c2ccc3cc(C)ccc3[n+]2CC)Sc2ccccc21	BoNT A protease 78
Cc1ccc(-c2nnn(CC(=O)N(CC(=O)NC3CCCCC3)c3cnc4ccccc4c3)n2)o1	none (no result: VHR inh abs)
O=C1N=C(N2CCCC2)S/C1=C\C=C\c1ccccc1	BoNT F protease 40.8
CCc1nc(N2CCN(C(=O)c3ccco3)CC2)c2oc3ccccc3c2n1	VHR inh abs 51.9
Cc1cc(C)nc(NC(=O)c2ccc(COc3ccccc3Cl)cc2)c1	none
COc1ccc(C2Nc3ccccc3C(=O)N2NC(C)=O)c(OC)c1 (configuration not stated)	VHR inh abs 53
COc1ccc(CCC(=O)NCC23CC4CC(CC(C4)C2)C3)cc1	none
Cc1ccc(Cl)cc1NC(=O)c1cccc(OC(F)F)c1	Autofluor counter 20132
CC(C)CC(=O)NC(=S)Nc1cc(C(F)(F)F)ccc1N1CCOCC1	none
O=S1(=O)CCN(CCCCc2ccccc2)CC1	none (no result: VHR inh abs, SARS 3CLpro inh)
N#Cc1ccccc1NC(=O)COc1ccccc1C(=O)Nc1ccccc1	none (no result: VHR inh abs, SARS 3CLpro inh)
COc1ccc([C@H]2C[C@@H](O)[C@H](n3cc(-c4ccc(F)cc4)nn3)CN2C(=O)C2CCCCC2)cc1	none (no result: VHR inh abs, SARS 3CLpro inh)
CCCC1=C(C(=O)OCC)C(c2cccs2)C(C#N)=C(N)O1 (configuration not stated)	Autofluor counter 22890
NC(=O)c1cn(C2CCCCC2)c2ccccc2c1=O	BoNT F protease 40.7
O=C(NC(CC(=O)N1CCCC(C(F)(F)F)C1)c1ccccc1)c1ccccc1Cl (configuration not stated)	none
O=C(Nc1ccccc1C(=O)NCCCn1ccnc1)c1ccccc1	Autofluor counter 20501
COc1ccc(NCc2nnc(SCC(=O)Nc3nc(-c4ccccc4)cs3)n2-c2ccccc2)cc1	none
COc1ccc(-n2c(SCC(=O)N/N=C(\C)c3cccnc3)nc3ccccc3c2=O)cc1	Anthrax LF prot inconclusive
O=C(Nc1ccc(-n2nncc2-c2ccco2)cc1)c1cc2ccccc2oc1=O	Autofluor counter 20140
COc1ccc2cc(CN(C(=O)Nc3ccccc3)C3CCCC3)c(=O)[nH]c2c1	Autofluor counter 23679
O=S1(=O)CC(N2CCN(CCO)CC2)CN1Cc1cn(Cc2cccc(C(F)(F)F)c2)nn1 (configuration not stated)	none (no result: VHR inh abs, SARS 3CLpro inh)
O=C1C2C3c4ccccc4C(c4ccccc43)C2C(=O)N1Cc1ccccn1 (configuration not stated)	none
CNc1ncnc2c1ncn2[C@H]1CN(Cc2cccs2)C[C@@H](CO)O1	none (no result: VHR inh abs, SARS 3CLpro inh)
CCC(CC)NC(=O)Nc1ccccc1C(F)(F)F	none
Cc1ccc(C)c(NC(=S)NCC(c2ccccc2)N(C)C)c1 (configuration not stated)	none
O=C1/C(=C\c2ccncc2)N2CCC1CC2	none
COC(=O)C(=O)C/C(=N/Nc1ncnc2ccccc12)c1ccc(Cl)cc1	none
CC(C)C(=O)Nc1ccc(C(=O)NNC(=O)NC2CCCCC2)cc1	BoNT A protease inconclusive, Autofluor counter 17675
CCS(=O)(=O)N1Cc2ccccc2CC1C(=O)N1CCN(c2cccc(C)c2C)CC1 (configuration not stated)	Autofluor counter 23317
O=C(c1ccc(C(F)(F)F)cc1)c1c[nH]c(C(=O)NCCCn2ccnc2)c1	BoNT A protease inconclusive, Autofluor counter 19564
CCCC(=O)Nc1c2c(nn1-c1ccc(F)cc1)CS(=O)(=O)C2	none
O=C1CC(N(C(=O)c2ccco2)c2ccc(F)cc2)C(=O)N1c1ccc(F)cc1 (configuration not stated)	BoNT A protease inconclusive, Autofluor counter 19184
Cc1nn(Cc2ccccc2)c(C)c1CNC(=O)[C@H](C)N=C1NS(=O)(=O)c2ccccc21	none (no result: VHR inh abs, SARS 3CLpro inh)
COc1ccc2[nH]c(=O)c(CN(CCO)C(=O)c3cccs3)cc2c1	Autofluor counter 22556
CCC(=O)N1CCC1(C)C(=O)Nc1ccc(C)c(C)c1 (configuration not stated)	none (no result: VHR inh abs, SARS 3CLpro inh)
Fc1cccc(CNCc2ccc3c(c2)OCO3)c1	none (no result: BoNT A protease, Anthrax LF prot, BoNT F protease, Autofluor counter)
Cn1cccc1Cc1nnc(SCC(=O)N2CCN(c3ccccc3)CC2)n1-c1ccc(F)cc1	BoNT A protease inconclusive, Autofluor counter 24052
O=[N+]([O-])c1ccc(O)c(/C=N/Nc2ccccn2)c1	BoNT F protease 67
Cc1ccc(NC(=O)CN(C)C(=O)COc2cccc3cccnc23)cc1	none
Cc1[nH]n(-c2ccc([N+](=O)[O-])cc2)c(=O)c1C=NCCc1c[nH]c2ccccc12	VHR inh abs 55.4
